Jurkat NFkB inh – lowers PMA/ionomycin-induced NF-kB signal in Jurkat cells | 330,000 tested, 0.53% active | AID 435003 | inhibition, % at 4 µM | PMA/ionomycin-induced NF-kB luciferase reporter, luminescence; in the data active = inhibition above about 50%
Gli-Sufu block – antagonists of Gli-Sufu signaling; Sufu-KO-LIGHT fibroblasts, Gli luciferase reporter luminescence; 340,000 tested, 0.74% active; AID 588413; inhibition, % at 5 µM;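 active = inhibition above about 55%, limit read from the data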;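 also: 0% = DMSO-treated cells and 100% = wells with medium but no cells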
697 NFkB inh – lowers PMA/ionomycin-induced NF-kB signal in 697 B cells; 330,000 tested, 0.33% active; inhibition, % at 4 µM; 697 B-cell NF-kB luciferase reporter, 16 h; in the data active = inhibition above about 35%
Mdm2-MdmX inh – disrupts the human Mdm2-MdmX interaction; inhibition, % at 8 µM; AID 485346; O15151+Q00987; 330,000 tested, 3% active; SaOS-2 split-luciferase Mdm2/MdmX complementation, luminescence;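 active = inhibition of at least 50% at 8 µM in the primary screen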
Target sequence (O15151 whole entry, looked up): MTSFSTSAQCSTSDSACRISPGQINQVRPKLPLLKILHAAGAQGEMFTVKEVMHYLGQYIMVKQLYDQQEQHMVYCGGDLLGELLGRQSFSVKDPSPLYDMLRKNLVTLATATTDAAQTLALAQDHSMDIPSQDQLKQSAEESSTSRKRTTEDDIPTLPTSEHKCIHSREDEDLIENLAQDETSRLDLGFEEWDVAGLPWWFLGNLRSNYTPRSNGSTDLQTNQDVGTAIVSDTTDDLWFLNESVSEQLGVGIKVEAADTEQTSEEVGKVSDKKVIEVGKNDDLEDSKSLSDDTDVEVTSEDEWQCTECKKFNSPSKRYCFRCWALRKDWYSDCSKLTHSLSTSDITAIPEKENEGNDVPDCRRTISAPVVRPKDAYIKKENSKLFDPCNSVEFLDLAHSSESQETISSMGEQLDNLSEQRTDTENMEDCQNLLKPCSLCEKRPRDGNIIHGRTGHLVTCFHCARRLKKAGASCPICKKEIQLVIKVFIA
Target sequence (Q00987 whole entry, looked up): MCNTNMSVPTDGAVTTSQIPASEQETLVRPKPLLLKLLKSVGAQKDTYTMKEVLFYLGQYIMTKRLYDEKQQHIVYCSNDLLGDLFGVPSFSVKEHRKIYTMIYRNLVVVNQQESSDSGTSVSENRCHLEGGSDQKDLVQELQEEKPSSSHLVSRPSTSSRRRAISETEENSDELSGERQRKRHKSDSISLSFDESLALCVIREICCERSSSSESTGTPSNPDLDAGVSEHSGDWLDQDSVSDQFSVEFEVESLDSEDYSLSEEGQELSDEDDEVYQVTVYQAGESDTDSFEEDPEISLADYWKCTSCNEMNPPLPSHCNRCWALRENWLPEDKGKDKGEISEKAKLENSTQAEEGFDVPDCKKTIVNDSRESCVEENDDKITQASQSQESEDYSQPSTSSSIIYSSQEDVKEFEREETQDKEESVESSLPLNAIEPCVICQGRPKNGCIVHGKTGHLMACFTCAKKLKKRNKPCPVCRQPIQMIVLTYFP
Beta apoptosis – blocks beta cell apoptosis. 300,000 tested, 0.8% active. protection from apoptosis, % (concentration not given with the values). INS-1E cytokine-induced death, ATP luminescence, 48 h; percent of positive-control rescue, neutral wells zero;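 active = Every replicate reaches about 75%, or at least half do and their mean reaches it too, limit read from the data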;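 also: 0% = cytokine-treated negative control wells and 100% = positive control rescue; higher means more ATP so stronger rescue from cytokine killing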
Mdm2 MdmX conf – human Mdm2/MdmX binding inhibition, confirmed; inhibition, % at 8 µM; luminescent assay; 10,000 tested, 55% active; shares compounds with Mdm2-MdmX inh; in the data active = inhibition above about 40%
Full FLuc ctr – counter-screen for Mdm2/MdmX inhibitors: full-length luciferase. shares compounds with Mdm2-MdmX inh. SaOS-2 full-length luciferase counterscreen, luminescence. inhibition, % at 8 µM. 6,200 tested, 77% active. AID 504607;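 active = mean inhibition at 8 µM reaching about 37%, which flags the compound as non-specific, limit read from the data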;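 also: p53-null SaOS-2 cells with luciferase driven by a doxycycline-inducible promoter; compound on cells about two nights before reading with doxycycline added after day one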
* hit, by the source's call; · = no result shown. Only some compounds are listed: those with a hit (about 4% of all), similar ones and a draw of the others.

SMILES	Jurkat NFkB inh	Gli-Sufu block	697 NFkB inh	Mdm2-MdmX inh	Beta apoptosis	Mdm2 MdmX conf	Full FLuc ctr
CCOc1cccc(C(=O)Nc2cccc(-c3nnc(-c4ccccc4)o3)c2)c1	12	-5	-26	51*	·	25	·
OCCCn1c(C2CCCN2c2nc(-c3ccc(Cl)cc3)cs2)nc2cc(Cl)c(N3CCCCC3)cc21 (centres undefined)	8	8	13	73*	-13	19	·
COc1cccc(/C=N/Nc2ccc([N+](=O)[O-])cn2)c1O	-4	-99	-94	93*	119*	91*	53*
COc1ccc([C@@H]2[C@@H]3C(=O)N(C(C)(C)C)C(=O)[C@@H]3[C@]3(CC(C)C)C(=O)N(c4ccc(C(F)(F)F)cc4)C(=O)N23)cc1	8	6	-13	74*	9	76*	35
COc1ccc(NS(=O)(=O)c2cc(NC(=O)c3ccccc3)ccc2N2CCOCC2)cc1	28	-19	-27	60*	10	32	·
CC(=O)Nc1ccc(NC(=O)Cn2c(=O)n(-c3ccc(C)cc3)c(=O)c3oc4ccccc4c32)cc1	-1	6	8	9	-2	·	·
CCNC(=O)c1c(O)c2c([nH]c1=O)CCCC2	-11	-3	7	11	-5	·	·
N#Cc1c(Nc2ccccc2)sc(C(=O)c2ccccc2)c1N	-21	-2	-23	4	2	·	·
CN1CCC(N(C)C(=O)/C=C/c2cn(-c3ccccc3)nc2-c2cccs2)CC1	-25	30	17	76*	5	35	67*
COC(=O)c1nn(-c2ccc(OC)cc2)c(=O)cc1O	-21	-2	7	-5	-5	·	·
CC(CC(=O)NCCc1ccc(S(N)(=O)=O)cc1)c1ccccc1 (centres undefined)	7	-1	-15	21	-2	·	·
CCOc1ccc(C(=O)NC(=S)Nc2ccc(NC(=O)c3ccco3)cc2)cc1[N+](=O)[O-]	-4	-9	-14	22	-2	·	·
O=C(c1cccs1)n1nc(-c2cccnc2)nc1NCc1ccco1	·	-5	·	·	·	·	·
CN1CCN(c2ccccc2NC(=O)c2cccc([N+](=O)[O-])c2)CC1	0	4	4	2	0	·	·
O=C(Nc1nc2c(s1)CCCC2)c1cccnc1	-98	-54	-77	-74	6	·	·
COc1ccc(-c2csc(/C(C#N)=C\c3cccc([N+](=O)[O-])c3)n2)cc1	0	·	4	33	1	·	·
CC(=O)c1ccc(OCC(=O)NC2CCCN(Cc3ccccc3F)C2)cc1 (centres undefined)	11	-10	-60	-3	·	·	·
COc1ccc(Cn2cnc3c4cc(F)ccc4n(C)c3c2=O)cc1	1	-1	-10	65*	-7	9	·
Cc1ccc(-n2cc(C(=O)O)c(=O)cc2C)c(C)c1	-4	-8	-9	-14	-5	·	·
COc1ccccc1NS(=O)(=O)c1cc(NC(=O)c2sc3cc(Cl)ccc3c2Cl)ccc1C	4	18	-1	53*	-3	33	104*
Cc1cc(C2=NNC(=Nc3ccccc3)SC2)c(C)n1C	-30	-53	10	-90	-13	·	·
CC1(C)CC(=O)C(N=Nc2ccc(OC(F)F)cc2)=C(O)C1	-13	1	4	-16	-3	·	·
COc1ccc(CC(=O)Nc2ccc(/C(C)=N/NC(=O)c3cccc([N+](=O)[O-])c3)cc2)cc1	-8	0	-22	57*	-3	-4	·
COc1ccccc1N1CCN(Cc2cnc3ccc(Cl)cn23)CC1	9	2	-19	21	·	·	·
Cc1nc2c3ccccc3nc(NNC(=O)CCC(=O)N3CCCC(C)C3)n2n1 (centres undefined)	2	-1	20	9	-12	·	·
SMILES	Jurkat NFkB inh	Gli-Sufu block	697 NFkB inh	Mdm2-MdmX inh	Beta apoptosis	Mdm2 MdmX conf	Full FLuc ctr
COc1ccccc1CNC(=O)c1nn(-c2ccc(C)cc2)c(=O)c2c1c1ccccc1n2C	-1	12	-7	79*	11	21	·
C=C[C@H](CC(C)C)N(Cc1ccccc1)S(=O)(=O)N(Cc1ccccc1)[C@@H](C=C)CC(C)C	9	12	4	83*	84*	21	·
Cc1nn(Cc2ccc(C(=O)N3CCCC3)o2)c(C)c1[N+](=O)[O-]	-8	-33	-10	11	·	·	·
CCOC(=O)c1ccc(NC(=O)c2c(N)n(C)c(=O)n(C)c2=O)cc1	-26	-1	-10	85*	3	9	·
COc1ccc(Nc2cc(C)nc3ccc(OC)cc23)cc1	-5	15	-48	11	49	·	·
Cc1ccc(-c2cc(C(=O)N/N=C/c3ccccc3O)n[nH]2)o1	1	-16	-17	53*	44	53*	47*
CC(C)n1c(SCC(=O)Nc2nncs2)nnc1-c1ccco1	-6	-10	-21	19	-3	·	·
CCOc1ccc(NC(=NCc2ccc3c(c2)OCO3)SC2CC(=O)N(c3ccccc3)C2=O)cc1 (centres undefined)	2	9	-24	60*	·	6	·
O=C(CN1CCN(Cc2ccccc2)CC1)Nc1ccc([N+](=O)[O-])cc1C(=O)Nc1ccccc1F	7	24	11	54*	1	30	·
CN(C(=O)Cn1cnc([N+](=O)[O-])n1)C1CCCCC1	0	-11	-11	-4	·	·	·
Cc1ccc(S(=O)(=O)CCC(=O)N(CCCN2CCOCC2)c2nc3ccccc3s2)cc1	-41	-37	-13	64*	·	33	·
N#Cc1ccccc1OCC(=O)N1CCN(S(=O)(=O)c2ccc(Cl)cc2)CC1	12	5	21	-14	1	·	·
CC(C)[C@H](NC(=O)c1ccc(C(C)(C)C)cc1)C(=O)N1CCN(Cc2ccc3c(c2)OCO3)CC1	-1	8	-43	52*	25	32	55*
O=c1[nH]c(=O)n(C2C[C@H](O)[C@@H](CO)O2)cc1C(F)(F)F (some centres undefined)	18	30	28	31	7	·	·
Cc1nnn(-c2nonc2N)c1C(=O)N/N=C/c1ccccc1O	38	35	-80	56*	85*	61*	51*
CCOc1ccc(NC(=O)CN(C)C(=O)C2CSC3(C)CCC(=O)N23)cc1OCC (centres undefined)	-2	0	25	15	1	·	·

Assay outcomes deposited in PubChem BioAssay by several laboratories.
